# Shown are actives, neighbours in structure and some others; about 2.9% of the full set was active somewhere.
# NSD2 HMT inh = inhibitors of human histone methyltransferase NSD2. O96028. NSD2 peptide methylation, AlphaScreen, 120 min. inhibition, % at 12.5 µM. 0.54% of 310,000 active; in the data active means inhibition above about 50%
# Target sequence (O96028 whole entry, looked up): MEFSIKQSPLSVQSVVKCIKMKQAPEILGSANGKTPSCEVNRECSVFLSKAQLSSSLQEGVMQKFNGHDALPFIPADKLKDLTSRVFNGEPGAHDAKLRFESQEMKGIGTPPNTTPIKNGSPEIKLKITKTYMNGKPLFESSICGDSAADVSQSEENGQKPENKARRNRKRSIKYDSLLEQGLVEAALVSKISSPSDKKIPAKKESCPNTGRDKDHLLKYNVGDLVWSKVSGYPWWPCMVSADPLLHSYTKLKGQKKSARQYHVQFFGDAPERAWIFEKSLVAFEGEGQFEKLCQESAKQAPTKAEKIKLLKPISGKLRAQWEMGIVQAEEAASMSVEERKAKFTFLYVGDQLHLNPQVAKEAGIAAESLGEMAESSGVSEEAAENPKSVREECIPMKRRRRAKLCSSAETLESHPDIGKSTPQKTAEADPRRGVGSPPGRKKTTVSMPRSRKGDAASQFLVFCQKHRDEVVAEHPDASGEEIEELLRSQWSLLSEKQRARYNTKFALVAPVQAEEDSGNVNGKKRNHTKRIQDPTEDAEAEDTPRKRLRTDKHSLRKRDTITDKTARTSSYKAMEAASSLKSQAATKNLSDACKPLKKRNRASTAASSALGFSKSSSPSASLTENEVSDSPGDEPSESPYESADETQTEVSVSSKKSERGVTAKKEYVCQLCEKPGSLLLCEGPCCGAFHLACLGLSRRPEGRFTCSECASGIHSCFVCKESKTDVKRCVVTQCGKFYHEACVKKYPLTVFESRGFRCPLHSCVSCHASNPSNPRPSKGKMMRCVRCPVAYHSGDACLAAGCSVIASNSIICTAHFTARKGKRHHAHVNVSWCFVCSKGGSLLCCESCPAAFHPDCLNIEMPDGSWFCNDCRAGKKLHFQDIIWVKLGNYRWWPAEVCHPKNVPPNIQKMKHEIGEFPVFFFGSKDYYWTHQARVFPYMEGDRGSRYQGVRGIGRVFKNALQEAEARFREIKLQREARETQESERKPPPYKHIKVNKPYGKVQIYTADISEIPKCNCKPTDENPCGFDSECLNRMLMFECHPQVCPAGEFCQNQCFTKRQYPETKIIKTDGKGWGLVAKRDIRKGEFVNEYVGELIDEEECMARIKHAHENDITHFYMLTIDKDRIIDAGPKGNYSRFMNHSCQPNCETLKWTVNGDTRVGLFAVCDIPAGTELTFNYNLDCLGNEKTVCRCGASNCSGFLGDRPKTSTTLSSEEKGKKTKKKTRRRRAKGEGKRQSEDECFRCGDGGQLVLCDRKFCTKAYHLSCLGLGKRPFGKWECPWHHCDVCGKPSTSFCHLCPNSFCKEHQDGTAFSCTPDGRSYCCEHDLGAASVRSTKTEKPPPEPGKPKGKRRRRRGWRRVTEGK
# PfHsp90 yeast 2 = inhibits growth of yeast expressing Plasmodium falciparum Hsp90. S. cerevisiae expressing PfHsp90, BacTiter-Glo ATP, 48 h; yeast lacking PDR1 and PDR3 efflux regulators. inhibition, % at 9.4 µM. 0.32% of 310,000 active. AID 504621;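 active means every replicate shows inhibition above about 80%, whatever the replicate mean, limit read from the data; inconclusive means mean inhibition reaches the set limit but some replicate falls short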
# MITF TRPM1 inh = inhibitors of MITF-driven TRPM1 promoter in melanoma cells; SK-MEL-5 TRPM1 promoter luciferase, 24 h; inhibition, % at 12.5 µM; 0.83% of 330,000 active; AID 488899;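 active means mean inhibition across replicates of 60% or more, whatever share of single replicates reaches that level; inconclusive means some that reach 60%, reason not given; inactive means mean inhibition across replicates below 60%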
# MITF act = activators of MITF-driven TRPM1 promoter activity in SK-MEL-5 cells; SK-MEL-5 TRPM1-promoter luciferase, 24 h; % of positive control, neutral wells = 0; activation, % at 12.5 µM; 0.75% of 300,000 active; AID 588334;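 active means mean activation of at least 80% with every replicate also reaching 80%; inconclusive means mean reaches 80% but some replicate falls short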
# Glyco luc inh = blocks N-linked glycosylation in D54 reporter cells | D54 ERlucT glycosylation luciferase reporter, 24 h; percent of 100 nM tunicamycin response | 0.23% of 360,000 active | reporter increase, % at 12.5 µM | AID 588692;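 active means mean luciferase reporter signal, scaled so untreated is 0 and the glycosylation-blocking control 100, at or above a set limit in every replicate; inconclusive means mean reaches the limit but not every replicate does; inactive means mean below the limit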;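 further: luciferase carries N-glycosylation sites so blocking glycosylation raises the light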
# Wnt act = activators of Wnt/beta-catenin signaling; Wnt/beta-catenin reporter cell assay, activator, plate reader; activation, % at 9.35 µM; 1.2% of 300,000 active; in the data active means activation above about 30%, passing the limit was not always enough; inconclusive means no clear call, values can overlap the other calls
# A number is an active result; - = inactive; ? = inconclusive; . = no result shown.
SMILES,NSD2 HMT inh,PfHsp90 yeast 2,MITF TRPM1 inh,MITF act,Glyco luc inh,Wnt act
Cc1cc(C)c(O)c(-c2cc(C(=O)Nc3cccnc3)[nH]n2)c1,-,-,-,-,-,-
Cc1ccc(S(=O)(=O)CC(c2ccccc2)N2CCCCC2)cc1 (stereo not given),-,-,-,-,-,.
Cc1cc(C(=O)COc2ccccc2C(N)=O)c(C)n1C1CC1,-,-,-,-,-,39.5
COc1ccccc1N1CCN(S(=O)(=O)c2ccc(-c3ccc(=O)[nH]n3)o2)CC1,-,-,-,-,-,-
COc1cccc(NC(=O)c2csc3c2CCCC3)c1,-,-,-,95,-,46
O=C(COc1ccc(Br)cc1Br)NC(=O)NC1CCCC1,-,-,-,104,-,-
COc1ccccc1C(=O)NCC(=O)OCC(=O)N1CC(C)OC(C)C1 (stereo not given),-,-,-,-,-,-
O=C(Nc1ccc(Cl)cc1)N1CCC(c2ccccc2)C1 (stereo not given),-,-,-,116,-,56
COc1cc(OC)c2c(-c3cccc(/C=C/c4ccc(F)cc4)c3)cc(=O)oc2c1,.,-,-,95.6,-,-
NC(=O)c1ccccc1NC(=O)COc1ccc2c(c1)OCO2,-,-,-,132.4,-,-
C=C(C)CSc1nncn1/N=C/c1ccc(OC)cc1,-,-,-,98.3,-,.
N#CCC(CNc1ncc(C(F)(F)F)cc1Cl)OC(=O)c1cccc([N+](=O)[O-])c1 (stereo not given),-,-,-,-,28.6,-
NNc1nc2c(-c3ccc(F)cc3)nnn2c2ccccc12,-,-,-,-,-,39
CCN(C(=O)CN1CCN(c2nc(-c3ccccc3)cs2)CC1)c1ccccc1C,-,.,.,.,.,.
O=C(NCc1ccco1)C1Cc2c(-c3cccc(F)c3)ccnc2O1 (stereo not given),-,.,.,.,-,-
O=C1NNC(c2ccccc2)=N/C1=C\c1ccco1,-,-,-,.,-,-
N#Cc1ccc(NC(=S)NCCN2CCOCC2)cc1,-,-,-,-,-,-
Cc1cc(NC(=O)CSCc2ccccc2)no1,-,-,-,-,-,-
CCC(C)NC(=O)C1CCC(CNS(=O)(=O)c2ccc3c(c2)N(C(C)=O)CCO3)CC1 (stereo not given),-,-,-,-,-,-
Cc1ccc2cc(/C=N/NC(=O)c3ccc(F)cc3)c(Cl)nc2c1,-,.,-,-,-,-
COc1ccc(C2CC(c3cccs3)=NN2C(=O)CCl)cc1OC (stereo not given),-,-,83,-,-,-
NC(=O)c1ccc(NC(=O)CCN2C(=O)c3ccccc3C2=O)cc1,-,-,-,-,-,-
CCc1ccc(O)c(-c2cc(C(=O)Nc3cccnc3)[nH]n2)c1,-,-,-,108.6,-,?
CC(=O)CSc1ncnc2nc[nH]c12,-,-,-,-,-,.
CC1CN(S(=O)(=O)c2cc(C(=O)N3CCCCC3C)ccc2Cl)CC(C)O1 (stereo not given),-,-,-,-,-,-
SMILES,NSD2 HMT inh,PfHsp90 yeast 2,MITF TRPM1 inh,MITF act,Glyco luc inh,Wnt act
CC(C)C[C@H](NC(=O)c1ccc(Cl)c(Cl)c1)C(=O)N1CCC[C@H]1C(=O)NCc1ccccc1,.,.,.,.,.,-
Cc1ccc(S(=O)(=O)/N=C(/Nc2ccc(O)c(C(=O)O)c2)c2ccccc2)cc1,-,-,-,-,-,56.6
CCN(CC)c1ccc2cc(NC(=O)CCC(=O)O)c(=O)oc2c1,.,-,92.4,-,-,-
O=C(NC1CCCCCC1)C(=O)NC1CC1,-,-,-,.,-,-
Clc1nc2c(-c3ccccc3)nnn2c2ccccc12,-,-,-,-,-,-
O=C(Nc1ccc2oc(-c3ccccc3F)nc2c1)c1ncn[nH]1,-,-,-,-,-,52.4
Cc1ccc(Cl)cc1Nc1nc(-c2sc(NC(=O)c3ccco3)nc2C)cs1,.,-,68,-,-,-
CCCCC(=O)Nc1ccc2c(c1)oc1ccccc12,-,-,-,?,-,-
CCOC(=O)c1csc(-c2ccc(COC(=O)c3ccccc3)o2)n1,-,.,.,.,-,.
CCCCCCCCCCn1c2c(c(=N)c3c1CCC3)CCC2,.,-,81,.,-,-
CCCc1cc(C(=O)Nc2cccc(Cl)c2C)no1,-,-,-,-,-,-
COc1cc(C2CC(c3cccs3)=NN2C(=O)CCl)ccc1OC(F)F (stereo not given),.,-,65,-,-,-
CNC(=O)C[C@H]1C(=O)N(Cc2ccccc2)C[C@@H]1C,.,.,.,.,-,-
Cc1ccc(-n2nc3c(=O)n(CC(=O)NCCc4cccs4)nc(C)c3c2C)cc1,-,-,-,-,-,-
CCOC(=O)c1ccc(N2Cc3ccccc3C2)cc1O,-,-,-,106,-,-
Cc1cccn2c(=O)c3cc(C(=O)NCc4ccco4)c(=N)n(CCc4ccccc4)c3nc12,-,-,-,-,52.6,-
COc1ccc(C[C@H]2CN3C(=NC[C@@H]3Cc3ccccc3)N2CCNC(=O)CCC2CCCCC2)cc1,.,-,97.8,-,-,-
O=C(COC(=O)c1ccc(OC(F)F)cc1)Nc1ccc2c(c1)OCCO2,-,.,.,.,.,.
CC1CCN(C(=O)COC(=O)c2ccc3c(c2)OCO3)CC1,-,.,-,-,-,-
COc1ccc(-n2c(SCC(=O)NN=Cc3c(O)ccc4ccccc34)nnc2-c2ccc(C(C)(C)C)cc2)cc1,-,.,.,.,.,.
OC(COc1ccc(OCc2ccccc2)cc1)CN1CCCCC1 (stereo not given),-,-,-,87.7,-,.
COc1ccc(C2CC(=O)C(c3cccc(OC)c3)=CN2Cc2ccccc2)cc1 (stereo not given),.,.,.,.,.,-
CCN1C(=O)c2cccc3c(S(=O)(=O)Nc4ccccc4)ccc1c23,-,.,-,.,51,.
CCOC(=O)/C(=C\c1cccnc1)C(=O)c1cc(C(C)=O)c(Nc2ccccc2)s1,.,103,98,-,-,.
COc1ccc(S(=O)(=O)NCC(=O)N2CCN(c3ccccn3)CC2)c(OC)c1,-,.,.,.,.,.
SMILES,NSD2 HMT inh,PfHsp90 yeast 2,MITF TRPM1 inh,MITF act,Glyco luc inh,Wnt act
Oc1sc(C=Nc2ccc(F)cc2)c2ccccc12,-,-,-,-,-,42
Oc1ccc2ccccc2c1N=Nc1ccccc1F,-,-,-,-,-,-
Clc1cccc(Cc2c(-c3ccccc3)nc3ccc(Cl)cn23)c1,.,.,.,.,-,-
O=C(Nc1cccc2cccnc12)c1ccc(Cl)cc1,-,-,-,.,-,-
Cn1cnc([N+](=O)[O-])c1Sc1ncnc2nc[nH]c12,.,-,-,.,130,-
Cc1cccnc1Sc1c([N+](=O)[O-])ncn1C,-,.,-,.,-,.
CCCCN(C=O)c1c(CC)nc2ccc(C(=O)NCCc3c[nH]c4ccccc34)cn12,-,.,.,.,-,-
CSc1ccc(CN(C)C(=O)COc2ccc(C(=O)c3ccccc3)cc2)cc1,-,-,-,-,-,-
O=C(Nc1ccc2c(c1)ncn2C1CCCCC1)c1ccco1,-,.,-,.,-,45

# High-throughput results: PubChem BioAssay, Broad Institute
